Screens (PubChem BioAssay)
A selection: hits, their analogues and other compounds. The true share with any hit is near 0.87%.
sEH activator: soluble epoxide hydrolase activators, primary screen, biochemical, human sEH; Bifunctional epoxide hydrolase 2 (Homo sapiens), P34913; purified human sEH enzymatic activity, activator screen; activation, % at 2 µM; hit rate 0.04% among 91,000; AID 717, 2007; in the data active = activation above about 37%
Target sequence (P34913 whole entry, looked up): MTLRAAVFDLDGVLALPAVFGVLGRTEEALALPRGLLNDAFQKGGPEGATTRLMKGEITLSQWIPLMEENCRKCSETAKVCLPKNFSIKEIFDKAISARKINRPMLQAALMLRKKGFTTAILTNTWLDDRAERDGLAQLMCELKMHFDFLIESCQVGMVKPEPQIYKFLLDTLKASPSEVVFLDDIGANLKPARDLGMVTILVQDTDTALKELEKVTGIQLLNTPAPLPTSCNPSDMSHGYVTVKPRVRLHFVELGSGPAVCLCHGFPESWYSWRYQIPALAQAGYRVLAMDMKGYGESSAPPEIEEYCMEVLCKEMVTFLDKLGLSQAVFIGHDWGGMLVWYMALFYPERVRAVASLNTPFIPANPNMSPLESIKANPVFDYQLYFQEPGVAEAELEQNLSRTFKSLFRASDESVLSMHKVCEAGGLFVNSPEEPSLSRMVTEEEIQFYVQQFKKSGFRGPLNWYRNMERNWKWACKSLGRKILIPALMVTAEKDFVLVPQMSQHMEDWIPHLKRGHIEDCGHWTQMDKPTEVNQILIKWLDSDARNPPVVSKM
Candida biofilm: clotrimazole potentiators killing Candida biofilms, primary screen, with clotrimazole, Alamar Blue. C. albicans biofilm + clotrimazole. inhibition, % at 6 µM. hit rate 0.14% among 85,000. AID 834, 2007;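 active = inhibition above 20%; inactive = inhibition below 20%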;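 also: preformed 24 hr biofilms exposed to compound for 48 hr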
MRP reversal: reversal of MRP1-mediated doxorubicin resistance, primary screen, H69AR cells, doxorubicin co-treatment | H69AR cells + 2 uM doxorubicin, CellTiter-Glo, 72 h | differential viability (reversal), % at 10 µM | hit rate 0.04% among 85,000;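 active = viability drop by adding the cancer drug above about 55%, with treated viability meeting a 40% cutoff, limit read from the data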;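 also: larger differential means the compound sensitizes cells more to doxorubicin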
sEH inhibitor: soluble epoxide hydrolase inhibitors, primary screen, biochemical, human sEH; recombinant human sEH enzymatic activity assay; inhibition, % at 2 µM; hit rate 0.34% among 91,000; AID 707, 2007; in the data active = inhibition above about 80%
MRP-1 activ: H69AR viability gain despite doxorubicin, primary screen, MRP-1 activator project, H69AR cells, CellTiter-Glo; viability rescue; viability increase, % at 10 µM; hit rate 0.61% among 140,000;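 active = viability gain under doxorubicin at or above a set limit, the compound median plus 3 SD, cut at about 4.7% in these data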;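 also: MRP-1 overexpressing cells given doxorubicin 25 µM after compound pretreatment; 18-22 h compound pretreatment then 72 h with doxorubicin before readout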
Hits are given with their value; i = inactive; nt = no result given.

SMILES	sEH activator	Candida biofilm	MRP reversal	sEH inhibitor	MRP-1 activ
CCCOc1ccc(C(=O)Nc2ccc(N3CCN(C(C)=O)CC3)cc2)cc1	i	nt	nt	i	6.0
CCC1SC2=NC(C)=C(C(=O)OC)C(c3cccs3)N2C1=O (stereo not given)	i	i	i	i	5.5
CC(C)Cn1c2c(c(O)c(C(=O)Nc3nccs3)c1=O)CCCC2	nt	i	i	nt	5.7
Cc1cc2nc(-c3ccc(SCC(=O)N4CCc5ccccc54)nc3)[nH]c2cc1C	i	nt	nt	85	i
CC(C)N(Cc1cc2ccccc2[nH]c1=O)C(=O)C(C)(C)C	i	i	i	i	9.3
CCC(=O)N1CCN=C1SCc1ccccc1	nt	i	i	nt	5.1
O=C(CC1C(=O)N(c2ccccc2)C(=S)N1c1ccccc1)c1ccc(Br)cc1 (stereo not given)	nt	nt	nt	nt	4.7
O=C(Nc1cccc(C(F)(F)F)c1)N1CCC(c2nc(-c3ccc(F)cc3)no2)CC1	i	i	i	93	i
O=C(NCc1cccs1)C1CCC(CNS(=O)(=O)c2ccc(Br)s2)CC1 (stereo not given)	i	i	i	92	i
CCCOc1ccccc1NC(=O)c1c(-c2ccccc2)noc1C	i	30	i	i	i
O=C1NC(=O)C2(COC(c3ccncc3)OC2)S1 (stereo not given)	nt	nt	nt	nt	i
CC1=C(C(=O)Nc2ccccc2)C(c2ccccc2)N2C(=O)CSC2=N1 (stereo not given)	i	i	i	i	i
COC(=O)c1ccc2c(=O)n(CCCCCC(=O)NCc3ccc4c(c3)OCO4)c(=O)[nH]c2c1	i	i	i	i	i
C=CCSc1nc(-c2ccccc2)c(C#N)c(=O)[nH]1	i	i	i	i	i
COc1cc(OC)cc(C(=O)N2CCC(C(=O)Nc3ccc4c(c3)OCCO4)CC2)c1	nt	nt	nt	nt	i
CCOC(=O)CN(C(=O)CSc1nnc(COc2ccc(OC)cc2)n1C)c1ccccc1	i	i	i	i	5.6
O=C1N/C(=N\N=C\c2ccccn2)SC1Cc1cccc(SC(F)F)c1 (stereo not given)	i	nt	nt	i	i
COC(=O)C1=NNC2(c3ccc(Cl)cc3)C(=O)N(c3ccccc3)C(=O)C12 (stereo not given)	nt	nt	nt	nt	i
N#Cc1cc2c(nc1SCc1ccccc1)CCCCC2	i	i	i	i	i
O=C1CC(N2CCN(c3nc4ccccc4s3)CC2)C(=O)N1c1ccc(F)cc1 (stereo not given)	i	i	i	i	4.9
Cc1nc(/N=C(\N)NC(=O)N2c3ccccc3Sc3ccccc32)nc2ccccc12	nt	nt	nt	nt	6.5
Cc1ccc(NC(=O)C2(c3cccs3)CCOCC2)cc1C	nt	nt	nt	nt	i
O=C(CNC(=O)c1ccccc1Cl)N/N=C/C=C/c1ccccc1	nt	nt	nt	nt	i
N#C/C(=N\Nc1ccc(Cl)cc1)C(=N)N1CCCCC1	i	i	i	i	i
O=C(N/N=C/c1cccc(O)c1)c1csc2ccccc12	i	nt	nt	84	i
SMILES	sEH activator	Candida biofilm	MRP reversal	sEH inhibitor	MRP-1 activ
CC1CN(c2nc3c(c(=O)n(Cc4ccc(Cl)cc4)c(=O)n3C)n2C)CC(C)O1 (stereo not given)	nt	i	57	nt	i
Cc1ccc(S(=O)(=O)N2CCCC(C(=O)NCCC3=CCCCC3)C2)cc1 (stereo not given)	i	i	i	82	i
CCNc1sc(C(=O)c2cccs2)c(N)c1-c1nc2ccccc2s1	i	i	i	i	9.0
O=C(CC(Nc1ccc(F)cc1)C(=O)OCC(=O)c1cccs1)c1ccccc1 (stereo not given)	nt	nt	nt	nt	5.2
COc1ccc(-c2cc(-c3nnc(-c4ccncc4)o3)c3ccccc3n2)cc1	nt	nt	nt	nt	i
COc1cccc(-n2c(Cn3nc(C(F)(F)F)cc3C)n[nH]c2=S)c1	nt	nt	nt	nt	i
CCC(=O)N1CCN=C1SCc1ccc(Cl)cc1	i	i	i	i	i
C[C@@H](C(=O)Nc1ccc2ccccc2c1)[C@H]1C[C@]1(C)[C@H](NS(=O)(=O)c1ccccc1)c1ccccc1	nt	nt	nt	nt	i
CCOC(=O)c1ccc(NC(=O)C2CCN(C(=O)c3ccc(OC)c(OC)c3)CC2)cc1	i	i	i	i	11
N#Cc1c(-c2ccccc2)nc(SCC(=O)N(c2ccccc2)c2ccccc2)[nH]c1=O	nt	nt	nt	nt	7.5
N#Cc1c(-c2ccccc2)nc(SCC(=O)Nc2ccccc2F)[nH]c1=O	nt	nt	nt	nt	9.8
O=C(CSCc1ccc(Cl)cc1)Nc1nccs1	i	i	i	i	i
Cc1cccc(Nc2nnc(SCC(=O)Nc3cccnc3Cl)s2)c1	nt	nt	nt	nt	8.1
O=C1C2CCCN2C(=O)N1CCCCN1CCN(c2ccc(F)cc2)CC1 (stereo not given)	nt	nt	nt	nt	i
O=C(Nc1ccc(Cl)cc1F)C1CC1	nt	nt	nt	nt	i
CC(NC(=O)C(=O)NN=C1CCCCCCCCCCC1)c1ccccc1 (stereo not given)	i	nt	nt	i	i
Clc1cnc(N/N=C/c2cccs2)c(Cl)c1	i	i	81	i	i
O=C(NC1CCCC1)C(c1c[nH]c2ccccc12)N(C(=O)Cn1nnc(-c2ccc(Cl)cc2)n1)c1ccccc1 (stereo not given)	i	nt	nt	i	11
Cc1ccc(C(CC(=O)O)Nc2nc(N3CCOCC3)nc(N3CCOCC3)n2)cc1 (stereo not given)	nt	i	i	nt	i
CS(=O)(=O)NCc1csc(-c2ccccc2)n1	nt	i	i	nt	i
CCC(Sc1nccn1C)C(=O)Nc1nnc(C)s1 (stereo not given)	i	i	i	i	7.3
CC(NC(=S)Nc1ccc(S(=O)(=O)N2CCOCC2)cc1)C1CC2CCC1C2 (stereo not given)	nt	nt	nt	nt	i
Cc1cc(=O)oc2c1ccc1oc(/C(=N/O)c3ccccc3)c(C)c12	i	i	i	i	10
O=S(=O)(c1cccc(NC(=S)Nc2ccc(Br)cc2Cl)c1)N1CCOCC1	i	nt	nt	i	i
Cc1c(Cl)cccc1-c1ccc(C(=O)N2CCN(c3ccc([N+](=O)[O-])cc3)CC2)o1	i	nt	nt	i	i
SMILES	sEH activator	Candida biofilm	MRP reversal	sEH inhibitor	MRP-1 activ
CC(NC(=O)CSc1nnc(-c2cccc(S(=O)(=O)N3CCCCC3)c2)o1)C12CC3CC(CC(C3)C1)C2 (stereo not given)	i	i	i	93	i
c1ccc2c(-c3nc(C4CCCCC4)no3)cc(-c3ccncc3)nc2c1	i	i	i	i	7.6
CCCOc1cccc(NC(=O)OC2CCN(C)CC2)c1	nt	nt	nt	nt	i
CCOC(=O)c1sc(Nc2nc3cc4c(cc3s2)OCO4)cc1C	nt	nt	nt	nt	4.7
C=CCOc1ccc(CNc2ccc(NC(=O)CC(C)C)cc2)cc1OC	nt	nt	nt	nt	18
Cc1ccccc1CSCC(=O)Nc1c(C)n(C)n(-c2ccccc2)c1=O	nt	nt	nt	nt	i
N#C/C(=C\c1cccc(NC(=O)c2ccccc2Cl)c1)C(=O)NCCc1ccccc1	nt	nt	nt	nt	i
CC(C(=O)N1c2ccccc2CCc2ccccc21)n1nnc(-c2ccc(N(C)C)cc2)n1 (stereo not given)	i	i	i	i	8.2
O=C(NC12CC3CC(CC(C3)C1)C2)N1CC2Cc3cccc(=O)n3C(C2)C1 (stereo not given)	i	i	i	86	i
COc1ccc(CCNC(=O)CSCc2ccc(Cl)cc2)cc1OC	nt	nt	nt	nt	5.0
CN(Cc1ccccc1)c1ncnc2c1cnn2-c1ccccc1	i	i	i	i	5.3
O=S(=O)(Nc1nc2ccccc2nc1Nc1ccc2c(c1)OCO2)c1ccc(F)cc1	nt	nt	nt	nt	i
CCN=c1scc(C)n1/N=C/c1ccc(O)c(O)c1O	i	nt	nt	i	6.2
